D1 PAM: Potentiators of Human D1 Dopamine Receptor: qHTS | D(1A) dopamine receptor (Homo sapiens), P21728 | HEK293 TREx D1 cells, calcium flux, dopamine EC20 potentiation | potentiation, % at 10 µM | hit rate 0.036% among 360,000 | AID 504651, 2011; in the data active means potentiation above about 30%
Target sequence (P21728 whole entry, looked up): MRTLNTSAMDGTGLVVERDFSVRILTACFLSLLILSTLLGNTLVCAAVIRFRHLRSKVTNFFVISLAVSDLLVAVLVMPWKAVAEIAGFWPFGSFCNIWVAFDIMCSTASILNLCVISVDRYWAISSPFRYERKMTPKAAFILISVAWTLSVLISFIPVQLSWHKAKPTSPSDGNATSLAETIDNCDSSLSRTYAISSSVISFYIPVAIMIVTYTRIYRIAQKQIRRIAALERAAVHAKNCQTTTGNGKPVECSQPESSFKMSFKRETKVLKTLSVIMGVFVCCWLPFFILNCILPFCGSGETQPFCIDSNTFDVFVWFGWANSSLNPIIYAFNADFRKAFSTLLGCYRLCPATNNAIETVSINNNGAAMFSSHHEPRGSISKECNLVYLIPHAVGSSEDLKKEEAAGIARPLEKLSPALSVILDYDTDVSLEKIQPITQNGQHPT
D3 antag: qHTS of D3 Dopamine Receptor Antagonist: qHTS | max response, negative = inhibition, % | D3R cells, DiscoveRx beta-arrestin luminescence, antagonist mode; stronger effect = lower value | hit rate 2.5% among 360,000 | D(3) dopamine receptor (Homo sapiens), P35462 | AID 652054, 2013; in the data active means max response below about -50%
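Cells expressing the human receptor were seeded at 1500 cells/well, incubated overnight at 37 degrees C in 5% CO2, then exposed to library compounds with dopamine controls for 90 minutes at 37 degrees C before luminescent detection.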
D1 antag: Antagonist of Human D 1 Dopamine Receptor: qHTS | hit rate 3.2% among 360,000 | activity change, negative = inhibition, % at 10 µM | HEK293 TREx D1 cells, calcium flux, dopamine EC80; stronger effect = lower value | AID 504652, 2011 | D(1A) dopamine receptor (Homo sapiens), P21728; in the data active means activity change below about -30%
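Calcium flux readout: force-coupled, inducible Hek293 Trex D1 line, cells induced overnight at 30 C with tetracycline, dye-loaded 30–90 min at RT. Antagonism scored against EC80 dopamine challenge given 180 s after compound.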
D1 agonist: Allosteric Agonists of the Human D1 Dopamine Receptor: qHTS; D(1A) dopamine receptor (Homo sapiens), P21728; HEK293 T-REx D1 cells, calcium flux, agonist mode; activation, % at 2 µM; hit rate 1% among 360,000; in the data active means activation above about 30%
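Agonism was scored from calcium flux recorded over 180 s (1 read/s) after pintool compound addition, following a 10-cycle baseline. Cells were inducible force-coupled HEK293 TREx D1, plated overnight at 30 C and loaded with no-wash calcium dye.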
D3 ag: qHTS of D3 Dopamine Receptor Agonist: qHTS. D3R DiscoveRx beta-arrestin cells, luminescence, 90 min. D(3) dopamine receptor (Homo sapiens), P35462. max activation, %. AID 652048, 2013. hit rate 0.58% among 410,000; in the data active means max activation above about 30%
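Agonist mode: compounds and dopamine controls were applied to plated cells for 90 min at 37 degrees C after an overnight attachment at 1500 cells/well. Luminescent read-out followed 30 - 60 minutes at room temperature with DiscoveRx detection reagent.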
Numbers stand for hits; 0 = inactive; ? = inconclusive; - = no result given; ! = not confirmed by another sample. Hits are enriched below; roughly 6.1% of the tested compounds scored in any of these assays.

SMILES | D1 PAM | D3 antag | D1 antag | D1 agonist | D3 ag
Cc1nc2ccn(Cc3cccnc3)c(=O)c2cc1C(=O)NCc1ccc(Cl)cc1 | 0 | - | 0 | 0 | 0
Cc1cc2c(s1)c1cnn(Cc3c(F)cccc3C(F)(F)F)c(=O)c1n2C | 0 | - | 0 | 0 | -
CSc1ccc(CN(C)CC(=O)Nc2ccc(C)cc2Br)cc1 | 0 | -55.6 | 0 | 0 | 0
CCc1ccc(NC(=O)c2ccc3c(c2)N(Cc2ccc(C)cc2)CCS3)cc1 | 0 | - | 0 | 0 | 0
COc1ccccc1NC(=O)COC(=O)Cn1c(C)csc1=O | - | 0 | - | - | 0
COc1cccc(NC(=O)c2ccc(NCCCN3CC(C)CC(C)C3)c([N+](=O)[O-])c2)c1 (stereo unspecified) | 0 | ? | 0 | 0 | 0
O=C(Nc1ccccc1)Nc1ccc(F)c([N+](=O)[O-])c1 | 0 | 0 | -48 | 0 | 0
COCCCNC(=S)Nc1cc(C)c(C)cc1C | 0 | 0 | 0 | 0 | 0
Cc1nn(-c2ccc(F)cc2)c2nc(N)c(C#N)c(-c3ccc(O)c(O)c3)c12 | 0 | 0 | -45.9 | 0 | 0
COCCCNC(=O)C1CCN(C(=O)c2cc3sccc3n2Cc2ccc(Cl)cc2)CC1 | 0 | - | -38.5 | 0 | 0
CCOc1ccc(C(=O)Nc2nnc(S(=O)(=O)N(CC)c3ccccc3C)s2)cc1 | 0 | - | 0 | 0 | 0
COCCN(C(=O)COC(=O)c1cnc(C)cn1)c1c(N)n(Cc2ccccc2)c(=O)[nH]c1=O | 0 | -77.1 | 0 | 0 | 0
CCc1nc2c(OCCC3CCCCC3)cccn2c1N(C)C(=O)c1ccc(OC)cc1 | - | -111 | - | - | 0
Cn1c(SCc2ccccc2)nc2c1c(=O)[nH]c(=O)n2C | 0 | 0 | -35 | 0 | 0
CCSc1ncc(Cl)c(C(=O)Nc2ccc(S(=O)(=O)N3CCCCC3)cc2)n1 | 0 | - | 0 | 0 | 0
O=C(Nc1nnc(SCC(=O)N2CCOCC2)s1)C1CC(=O)N(c2ccc(F)cc2)C1 (stereo unspecified) | 0 | 0 | -47.5 | 0 | 0
Cc1cccc(CSc2nc(=O)c3c(n2C)NC(=O)CC3c2cccc(O)c2)c1 (stereo unspecified) | 0 | - | 0 | 0 | 0
Cc1cc(NC(=O)C(=O)NCc2cccc(Cl)c2)no1 | 0 | 0 | -33 | 0 | 0
COc1ccc(C2C(=O)N(C3CCC(C)CC3)CC(=O)N2C2CCCCC2)cc1OC (stereo unspecified) | 0 | - | 0 | 0 | 0
COc1ccc(C(=O)Nc2nc3ccc(OC)cc3s2)cc1 | 0 | 0 | 0 | 0 | 0
Cc1ccc(C(C)C)c(OCC(O)CN2CCN(c3ccccc3F)CC2)c1 (stereo unspecified) | 0 | - | -34 | 0 | 0
COc1cc2c(cc1OC)C(COc1ccc3c(C)cc(=O)oc3c1)N(C(=O)Cc1ccc(F)cc1)CC2 (stereo unspecified) | 0 | - | 0 | 0 | 0
Cc1c(CCC(=O)NCc2cccc(Cl)c2)c(=O)oc2c(C)c(O)ccc12 | 0 | - | 0 | 0 | 0
O=C(COc1ccc2ccccc2c1Br)Nc1cccnc1 | 0 | 0 | -42 | 0 | 0
Nc1nonc1-c1noc(-c2ccccc2)n1 | 0 | -63.3 | 0 | 0 | 0
SMILES | D1 PAM | D3 antag | D1 antag | D1 agonist | D3 ag
CCOC(=O)c1cc(OC(=O)c2ccc(C)cc2)n(-c2ccccc2)n1 | 0 | - | 0 | 0 | 0
Cc1cc(C)cc(OCC(=O)NCC2(N(C)C)CCCCC2)c1 | 0 | - | 0 | 0 | 0
COC(=O)c1sc(S(=O)(=O)N2CCN(c3ccc(OC)cc3)CC2)c(C(=O)OC)c1C | 0 | 0 | -40! | 0 | 0
Cc1ccc(S(=O)(=O)NNC(=O)c2sccc2-n2cccc2)cc1 | 0 | 0 | -43 | 0 | 0
CCC(Cn1nnc2ccccc2c1=O)NC(=O)Nc1cc(C)cc(C)c1 (stereo unspecified) | 0 | - | 0 | 0 | 0
CCn1c(/C=C/c2c(C)n(CC)c3ccccc23)nc2ccccc2c1=O | 0 | 0 | 0 | 0 | 35
Cc1nc2ccc(NS(=O)(=O)c3cccc([N+](=O)[O-])c3)cc2s1 | - | 0 | - | - | 36
O=C(NCCCn1ccnc1)/C(=C/c1ccc(Cl)cc1)NC(=O)c1ccccc1 | - | 0 | 0 | 0 | 0
O=C(CSc1nc(-c2cccs2)nc2cc(=O)[nH]n12)Nc1ccccc1Cl | 0 | - | 0 | 0 | 0
N=C(N=C(N)N)N1CCc2ccccc21 | 0 | 0 | -37 | 0 | 0
COc1ccc(Nc2cc(C(=O)NCCCN3CCN(c4ccc(OC)cc4)CC3)c3ccccc3n2)cc1 | 0 | - | 0 | 0 | 0

Screening data (PubChem)
